Measured values as given in PubChem BioAssay AID651711 (Broad Institute, 2012).
Where “and” joins values, the source holds several entries; their conditions need not be identical. Identical values can stand only once. Among all 350,000 compounds or so, about 180 (0.051%) were called active. This is one part of a sample in which actives are shown more often than they occur. A number with no mark means an inactive call.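 How the source made its calls: active means mean replicate inhibition above about 25%, with every replicate also reaching it (limit read from the data, passing the limit was not always enough); inconclusive means only one of those two criteria met; inactive means neither criterion met.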

target: Protein disulfide-isomerase A6 (Homo sapiens) (UniProt Q15084); assay: inhibitors of ERp5-driven insulin aggregation, primary screen, biochemical, turbidity, absorbance 650 nm, single point (AID 651711); settings: 90 min, at 9.99 µM, hits give high values
Sequence (Q15084 whole entry, looked up): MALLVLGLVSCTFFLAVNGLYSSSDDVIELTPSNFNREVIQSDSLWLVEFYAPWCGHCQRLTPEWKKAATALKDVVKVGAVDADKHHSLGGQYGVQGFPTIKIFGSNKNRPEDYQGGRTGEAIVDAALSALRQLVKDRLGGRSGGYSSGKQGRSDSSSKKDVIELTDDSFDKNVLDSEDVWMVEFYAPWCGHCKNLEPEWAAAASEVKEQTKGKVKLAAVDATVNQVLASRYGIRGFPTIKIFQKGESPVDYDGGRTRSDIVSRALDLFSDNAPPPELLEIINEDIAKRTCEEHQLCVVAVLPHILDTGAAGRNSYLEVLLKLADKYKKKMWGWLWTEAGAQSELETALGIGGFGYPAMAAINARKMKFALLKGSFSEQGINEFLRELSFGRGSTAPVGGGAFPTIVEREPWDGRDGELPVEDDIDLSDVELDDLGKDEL

SMILES | inhibition
COc1ccc(CCN2C(=O)[C@@]3(Cc4ccccc42)c2ccccc2C(=O)N(Cc2ccccc2C(F)(F)F)[C@H]3c2ccc(CO)cc2)cc1 | 4.71%
O=C(N[C@@H]1CC[C@@H](CCn2cc(-c3ccccn3)nn2)O[C@@H]1CO)c1ccccc1 | -2.15%
C[C@H](CO)N1C[C@H](C)[C@@H](CN(C)C(=O)Cc2ccncc2)Oc2ncc(C3=CCCCC3)cc2C1=O | 4.38%
O=C(N[C@@H]1CC[C@@H](CC(=O)N2CCc3ccccc3C2)O[C@H]1CO)C1CCC1 | -0.402%
COC(=O)[C@]12C[C@H](CC(=O)NCc3ccccc3)C(=O)N(CCC3=CCCCC3)C1=C[C@H](C(C)(C)C)O[C@@H]2C | 15.6%
CO[C@@H]1CN(C)C(=O)c2cc(NC(=O)c3ccccc3F)ccc2OC[C@@H](C)N(CC2CC2)C[C@H]1C | -2.62%
CN1C(=O)c2cc(NC(=O)C3CCCC3)ccc2OC[C@@H]2O[C@@H](CC(=O)NCCc3ccncc3)CC[C@@H]21 | -3.7%
O=C(C[C@H]1C=C[C@@H](NC(=O)c2ccc(F)cc2)[C@@H](CO)O1)NCCc1ccncc1 | -1.66%
O=C(C[C@H]1C=C[C@H](NC(=O)Nc2ccc(C(F)(F)F)cc2)[C@@H](CO)O1)NCCN1CCCC1 | 18.1%
C[C@@H]1CN([C@H](C)CO)C(=O)c2cc(-c3cncnc3)cnc2O[C@@H]1CN(C)Cc1ccc(Oc2ccccc2)cc1 | -1.07% and -77.5%
O=C(N[C@@H]1C=C[C@@H](CC(=O)N2CCOCC2)O[C@H]1CO)c1ccccn1 | 2.34%
COc1ccc2c3c([nH]c2c1)[C@@H](CO)N(Cc1ccccc1F)CC31CN(C(=O)C2CC2)C1 | 5.63%
COc1ccc2c3c(n(C)c2c1)[C@@H](CO)N(CC1CC1)CC31CN(C(=O)c2cccc(F)c2)C1 | -2.91%
CC(C)NC(=O)N1[C@H](CNC(=O)CN(C)C)[C@@H](c2ccccc2)[C@@H]1CO | 6.83%
C[C@H](CO)N1C[C@H](C)[C@H](CN(C)Cc2ccc(C(=O)O)cc2)OCc2cn(nn2)CCCC1=O | -4.21%
CC(C)NC(=O)N(C)C[C@H]1OCCCC[C@@H](C)Oc2ccc(NS(C)(=O)=O)cc2C(=O)N([C@H](C)CO)C[C@H]1C | -1.99%
CCOC(=O)c1c(C)[nH]c(C(=O)OCC(=O)c2ccc(OC)cc2OC)c1C | -4.48%
C[C@@H]1CN([C@H](C)CO)C(=O)Cc2cc(NC(=O)Nc3cccc4ccccc34)ccc2O[C@H]1CN(C)C(=O)Nc1ccc2c(c1)OCO2 | -12.4%
C[C@@H]1CN([C@H](C)CO)C(=O)c2cc(NC(=O)c3ccncc3)ccc2O[C@@H](C)CCCCO[C@@H]1CN(C)CC1CC1 | 3.17%
COc1ccc(CN(C)C[C@H]2Oc3c(NC(=O)C4CCCCC4)cccc3C(=O)N([C@@H](C)CO)C[C@H]2C)cc1 | 4.09%
C[C@H]1CN([C@@H](C)CO)C(=O)c2cc(Br)cnc2O[C@@H]1CN(C)C(=O)c1ccccc1 | -13%
Cc1ccc(S(=O)(=O)Nc2ccc3c(c2)C(=O)N([C@H](C)CO)C[C@H](C)[C@@H](CN(C)S(=O)(=O)c2cccs2)O3)cc1 | 3.96%
Cc1noc(C)c1S(=O)(=O)N(C)C[C@H]1Oc2ccc(NC(=O)Nc3cccc4ccccc34)cc2CC(=O)N([C@@H](C)CO)C[C@H]1C | -5.17%
O=C(NCC1CC1)[C@@H]1[C@@H](CO)[C@@H]2Cn3c(ccc(-c4ccncc4)c3=O)[C@@H]2N1Cc1cocn1 | 6.61%

SMILES | inhibition
COc1ccccc1NC(=O)Nc1ccc2c(c1)OC[C@H](C)NC[C@H](C)[C@@H](OC)CN(C)C2=O | 7.16%
CCCNC(=O)C[C@H]1C[C@H]2c3cc(NC(=O)COC)ccc3O[C@H]2[C@H](CO)O1 | 2.76%
COc1ccc2c3c(n(C)c2c1)[C@H](CO)N(Cc1ccc(F)cc1)CC31CCN(C)CC1 | -1.69%
CCNC(=O)C[C@@H]1CC[C@@H]2[C@@H](COc3ccc(NC(C)=O)cc3C(=O)N2C)O1 | -7.17%
CC(=O)N1[C@H](CO)[C@H](c2ccccc2)[C@H]1CN(C(=O)c1ccccc1F)C(C)C | -2.13%
COc1ccc(CN(C)C[C@@H]2Oc3c(NC(=O)C4CC4)cccc3C(=O)N([C@@H](C)CO)C[C@H]2C)cc1 | 1.33%
COc1ccc(S(=O)(=O)N2CC[C@@H]3[C@H](CO)Nc4ccc(C#Cc5cccc(OC)c5)cc4[C@@H]32)cc1 | 4.05%
O=C1[C@@H](c2ccccc2)[C@@H](c2ccccc2)N1c1ccccc1 | 3.47%
CO[C@@H]1CN(C)C(=O)c2cc(NS(=O)(=O)c3cccc(F)c3)ccc2OC[C@@H](C)NC[C@@H]1C | 3.66%
O=C(c1cnccn1)N1CC2(C1)[C@H](c1ccccc1)[C@H](CO)N2C(=O)c1ccccc1 | 4.61%
C[C@@H]1CN([C@H](C)CO)S(=O)(=O)c2ccc(-c3ccncc3)cc2O[C@H]1CN(C)S(=O)(=O)c1ccccc1F | -3.02%
C[C@@H]1CCCCO[C@@H](CN(C)Cc2ccccc2)[C@H](C)CN([C@H](C)CO)C(=O)c2cc(NC(=O)Nc3cccc4ccccc34)ccc2O1 | 0.587%
Cc1noc(C)c1NC(=O)N(C)C[C@@H]1Oc2ccc(NC(=O)C3CC3)cc2C(=O)N([C@H](C)CO)C[C@@H]1C | 7.46%
COCC(=O)Nc1ccc2c(c1)C(=O)N(C)[C@@H]1CC[C@@H](CC(=O)NCCCN(C)C)O[C@@H]1CO2 | -2.7%
COc1ccc2c3c(n(C)c2c1)[C@@H](CO)N(CC1CC1)CC31CCN(C(=O)c2ccc3c(c2)OCO3)CC1 | -0.398%
C[C@@H]1CN([C@@H](C)CO)C(=O)Cc2cc(NC(=O)Nc3cccc4ccccc34)ccc2O[C@@H]1CN(C)CC1CCCCC1 | 3.82%
Cc1ccc(-c2ccccc2[C@H]2[C@@H](C#N)N(c3ncc(-c4ccccc4)s3)[C@@H]2CO)cc1 | -0.798%
O=C(CC1CC1)N1[C@@H](CO)[C@@H](c2ccccc2)C12CN(S(=O)(=O)c1ccccc1)C2 | 7.09%
CO[C@@H]1CN(C)C(=O)c2cc(NC(=O)C3CCOCC3)ccc2OC[C@H](C)N(Cc2cccnc2)C[C@H]1C | 7.73%
O=S(=O)(c1ccccc1)N1CC[C@@H]2[C@@H](CO)Nc3ccc(C#Cc4cccc(F)c4)cc3[C@@H]21 | -0.006%
COc1ccc(S(=O)(=O)Nc2ccc3c(c2)C(=O)N([C@@H](C)CO)C[C@H](C)[C@H](CN(C)Cc2ccc(C(=O)O)cc2)OCCCC[C@@H](C)O3)cc1 | -3.93%
C[C@@H]1CN([C@H](C)CO)C(=O)Cc2cc(NC(=O)CCN3CCOCC3)ccc2O[C@H]1CN(C)CC1CC1 | -3.37%
C[C@H]1CN([C@@H](C)CO)C(=O)Cc2cc(NC(=O)Nc3ccc(C(F)(F)F)cc3)ccc2O[C@@H]1CN(C)S(=O)(=O)c1ccc(Cl)cc1 | 0.316%
CN1C(=O)c2cc(NC(=O)C3CCOCC3)ccc2OC[C@H]2O[C@@H](CC(=O)NCC3CCCCC3)CC[C@@H]21 | -1.95%
